Source: PubChem BioAssay
A selection: hits, their analogues and other compounds. The true share with any hit is near 1.1%.
Keap1-Nrf2 PPI – disrupts human Keap1 binding to Nrf2 peptide; inhibition, % at 9.4 µM; Keap1 Kelch-Nrf2 peptide fluorescence polarization, 1536-well; 340,000 compounds, 0.15% hits; Q14145; in the data active means inhibition above about 12%;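 further: human Keap1 Kelch domain with fluorescein labeled Nrf2 9mer peptide probe; 0% = neutral control wells and 100% = peptide positive control; higher means more block of Keap1 binding to Nrf2 peptide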
HDAC3 inh – inhibitors of human histone deacetylase 3. O15379. AID 2718. recombinant HDAC3, fluorogenic peptide/trypsin coupled, fluorescence. inhibition, % at 8.3 µM. 320,000 compounds, 0.15% hits; in the data active means inhibition above about 26%, passing the limit was not always enough
N-glyco inh – N-linked glycosylation inhibition. D54 ERlucT glycosylation luciferase reporter, 24 h; percent of 100 nM tunicamycin response. reporter increase, % at 12.5 µM. 360,000 compounds, 0.23% hits;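 active means mean luciferase reporter signal, scaled so untreated is 0 and the glycosylation-blocking control 100, at or above a set limit in every replicate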;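 further: luciferase carries N-glycosylation sites so blocking glycosylation raises the light; 0% = median of neutral control wells and 100% = median of 100 nM tunicamycin wells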
Casp6 inh – caspase-6 (human) enzyme inhibition; purified caspase-6, Z-VEID-R110 cleavage fluorescence; inhibition, % at 12.5 µM; 350,000 compounds, 0.53% hits;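 active means mean inhibition across replicates at least about 35%, with every replicate also reaching that limit, limit read from the data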;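 further: 0% = median of neutral control wells and 100% = no fluorescence left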
NSD2 inh – NSD2 (human) methyltransferase inhibition; O96028; NSD2 peptide methylation, AlphaScreen, 120 min; inhibition, % at 12.5 µM; 310,000 compounds, 0.54% hits; in the data active means inhibition above about 50%
Target sequence (O96028 whole entry, looked up): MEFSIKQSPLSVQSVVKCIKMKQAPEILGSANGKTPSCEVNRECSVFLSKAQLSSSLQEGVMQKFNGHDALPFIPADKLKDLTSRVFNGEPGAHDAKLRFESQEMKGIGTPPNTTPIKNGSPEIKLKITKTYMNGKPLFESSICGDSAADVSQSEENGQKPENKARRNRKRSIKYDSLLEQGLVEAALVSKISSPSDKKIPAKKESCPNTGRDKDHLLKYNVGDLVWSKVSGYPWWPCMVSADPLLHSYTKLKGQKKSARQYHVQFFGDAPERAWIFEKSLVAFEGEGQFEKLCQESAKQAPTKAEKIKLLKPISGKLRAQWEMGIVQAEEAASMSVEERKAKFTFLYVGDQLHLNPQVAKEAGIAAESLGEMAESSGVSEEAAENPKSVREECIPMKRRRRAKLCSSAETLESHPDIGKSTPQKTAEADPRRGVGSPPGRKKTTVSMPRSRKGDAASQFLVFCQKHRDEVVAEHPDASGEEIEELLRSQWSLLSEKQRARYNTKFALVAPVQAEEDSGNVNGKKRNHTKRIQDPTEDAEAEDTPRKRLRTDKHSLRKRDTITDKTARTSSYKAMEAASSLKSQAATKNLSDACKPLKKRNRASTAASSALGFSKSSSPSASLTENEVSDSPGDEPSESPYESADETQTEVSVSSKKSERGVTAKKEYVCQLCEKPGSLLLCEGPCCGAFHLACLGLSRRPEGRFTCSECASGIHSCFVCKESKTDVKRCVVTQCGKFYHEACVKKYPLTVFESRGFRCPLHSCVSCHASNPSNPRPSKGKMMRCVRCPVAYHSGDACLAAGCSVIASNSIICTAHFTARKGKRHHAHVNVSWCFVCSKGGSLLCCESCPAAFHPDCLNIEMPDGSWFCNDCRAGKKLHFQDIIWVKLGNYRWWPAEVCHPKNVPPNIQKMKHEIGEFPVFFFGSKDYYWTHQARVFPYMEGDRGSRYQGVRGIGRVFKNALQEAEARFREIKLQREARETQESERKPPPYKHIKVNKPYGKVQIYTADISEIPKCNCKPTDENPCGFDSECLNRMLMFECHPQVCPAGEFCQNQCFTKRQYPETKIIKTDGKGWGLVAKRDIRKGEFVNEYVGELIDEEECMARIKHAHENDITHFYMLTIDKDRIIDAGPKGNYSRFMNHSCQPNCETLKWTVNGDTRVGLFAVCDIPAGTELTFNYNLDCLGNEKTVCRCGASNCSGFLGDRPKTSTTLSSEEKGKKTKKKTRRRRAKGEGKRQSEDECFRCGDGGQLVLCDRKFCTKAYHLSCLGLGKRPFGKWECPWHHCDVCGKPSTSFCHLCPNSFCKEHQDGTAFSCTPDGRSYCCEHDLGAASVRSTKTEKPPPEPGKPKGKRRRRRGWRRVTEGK
LANA DNA inh – blocks KSHV LANA C-terminal domain binding to DNA | MBP-C-LANA/FAM-LBS DNA binding, fluorescence polarization | inhibition, % at 9 µM | 340,000 compounds, 0.078% hits | AID 504423;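 active means highest replicate inhibition at or above 60% at 9 µM, even if other replicates fall short; inactive means all replicates below 60% inhibition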;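 further: 0% = neutral control wells and 100% = 4 µM acridine orange control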
The depositor's hits bear a star.

What do the screens show for `O=C(N/N=C/c1cn(Cc2cccc(F)c2)c2ccccc12)c1cc(O)cc(O)c1`?
Keap1-Nrf2 PPI: 0; HDAC3 inh: -4; N-glyco inh: -6; Casp6 inh: 57*; NSD2 inh: 8; LANA DNA inh: 19

Results for O=C(Nc1ccccc1F)N[C@H]1CC[C@H](CCNS(=O)(=O)c2ccc(F)cc2)O[C@@H]1CO ?
Casp6 inh: -1

How did COc1ccc2[nH]c(C(=O)N/N=C/c3ccccc3OC)cc2c1 do in these assays?
Keap1-Nrf2 PPI: -4; HDAC3 inh: 8; N-glyco inh: 37*; Casp6 inh: 6; NSD2 inh: 1; LANA DNA inh: 5

How did N#C/C(=C\c1ccccc1C(F)(F)F)C(=O)Nc1ccccc1 do in these assays?
Keap1-Nrf2 PPI: -3; HDAC3 inh: 8; N-glyco inh: 2; Casp6 inh: 3; NSD2 inh: -1; LANA DNA inh: 0

How did COc1ccc(OC)c(NC(=O)CCNC(=O)Cn2cnc3ccccc3c2=O)c1 do in these assays?
Keap1-Nrf2 PPI: 3; HDAC3 inh: 4; N-glyco inh: 0; Casp6 inh: 1; NSD2 inh: 44; LANA DNA inh: 2

How did O=C(C[C@H]1C=C[C@@H](NC(=O)c2ccccc2)[C@H](CO)O1)NCCc1ccncc1 do in these assays?
Casp6 inh: 1

What do the screens show for `CCOc1ccc(CCNC(=O)C2CC(C)=CCC2C(=O)O)cc1OCC` (stereo unspecified)?
Keap1-Nrf2 PPI: 2; HDAC3 inh: 3; N-glyco inh: 0; Casp6 inh: 36*; NSD2 inh: -3; LANA DNA inh: 7

What do the screens show for `Nc1ccc(-c2c3ccc(=O)cc-3oc3cc(O)ccc23)cc1C(=O)O`?
Keap1-Nrf2 PPI: 26*; HDAC3 inh: 11; N-glyco inh: 2; Casp6 inh: -30; NSD2 inh: 30; LANA DNA inh: 110*

Results for COc1ccc(NC(=O)N[C@H]2CC[C@@H](CCn3cc(-c4ccc(OC)cc4)nn3)O[C@@H]2CO)cc1 ?
Casp6 inh: 1

How did C=CCC[C@H](Cc1ccc(F)cc1)C(=O)OC[C@@H](NC(=O)[C@@H](CC=C)CC(=O)N[C@@H](CO)Cc1ccccc1)C(C)(C)C do in these assays?
Keap1-Nrf2 PPI: -5; HDAC3 inh: 32*; N-glyco inh: -2; Casp6 inh: -1; LANA DNA inh: -1

What do the screens show for `CCOC(=O)N1CCN(C(=O)c2cccc(N3C(=O)NC4CC3(C)Oc3ccc(Cl)cc34)c2)CC1` (stereo unspecified)?
Keap1-Nrf2 PPI: -1; HDAC3 inh: -6; N-glyco inh: 29*; Casp6 inh: 1; NSD2 inh: 0; LANA DNA inh: -1

Results for O=C1O[C@@H](c2ccccc2)[C@@H](c2ccccc2)N2[C@@H](c3ccccc3OCCO)[C@]3(C(=O)Nc4ccccc43)[C@@H](C(=O)O)[C@H]12 ?
Casp6 inh: 36*

Results for O=C(C[C@H]1C[C@@H]2c3cc(NC(=O)CC4CC4)ccc3O[C@@H]2[C@H](CO)O1)NCC1CC1 ?
Casp6 inh: -4

How did Cn1c(=O)cc(OCC(=O)NC2CCCCC2)c2ccccc21 do in these assays?
Keap1-Nrf2 PPI: -6; HDAC3 inh: 10; N-glyco inh: 4; NSD2 inh: 1; LANA DNA inh: 1

How did COc1cccc(CNC(=O)CCn2ccc3cc(S(=O)(=O)N4CCCC4)ccc32)c1 do in these assays?
Keap1-Nrf2 PPI: -6; HDAC3 inh: 9; N-glyco inh: 0; Casp6 inh: 70*; NSD2 inh: -1; LANA DNA inh: 1

Results for O=C(O)c1cccc(NC2=C(n3nnc4ccccc43)C(=O)c3ccccc3C2=O)c1 ?
Keap1-Nrf2 PPI: -1; HDAC3 inh: 4; N-glyco inh: 6; Casp6 inh: 82*; LANA DNA inh: -1

What do the screens show for `O=C(CN1C(=O)/C(=C/c2ccco2)SC1=S)NC1CCS(=O)(=O)C1` (stereo unspecified)?
Keap1-Nrf2 PPI: -2; HDAC3 inh: 6; N-glyco inh: -1; Casp6 inh: 49*; NSD2 inh: 37; LANA DNA inh: 17

Results for COc1ccc(C=CC(=O)c2ccc(OC)c(OC)c2O)cc1OC ?
Keap1-Nrf2 PPI: -8; N-glyco inh: 37*; Casp6 inh: 0; NSD2 inh: 5; LANA DNA inh: -1

Results for C[C@@H]1CN([C@@H](C)CO)C(=O)Cc2cc(NC(=O)C3CC3)ccc2O[C@H]1CN(C)Cc1ccc(Cl)c(Cl)c1 ?
Casp6 inh: -17

What do the screens show for `Oc1cc(Nc2cccnc2)cc2cccnc12`?
Keap1-Nrf2 PPI: 2; HDAC3 inh: 9; N-glyco inh: 1; Casp6 inh: 36*; LANA DNA inh: 1

How did C[C@H](CO)N1C[C@H](C)[C@@H](CN(C)Cc2ccc(-c3ccccc3)cc2)Oc2ccc(N(C)C)cc2CC1=O do in these assays?
Casp6 inh: -1

What do the screens show for `CCC(=O)Nc1ccc2c(c1)OC[C@@H](C)N(C(C)=O)C[C@@H](C)[C@@H](OC)CN(C)C2=O`?
Casp6 inh: 4

How did Nc1cccc2c(O)cc(S(=O)(=O)O)cc12 do in these assays?
Keap1-Nrf2 PPI: inconclusive; N-glyco inh: 1; LANA DNA inh: 117*

Results for C[C@@H]1CN([C@H](C)CO)C(=O)c2cc(-c3ccccc3F)cnc2O[C@H]1CN(C)C(=O)c1ccccn1 ?
Casp6 inh: 0

How did COc1ccc(C(=O)Oc2ccc(=O)n(-c3ccccc3)n2)cc1 do in these assays?
Keap1-Nrf2 PPI: -8; HDAC3 inh: 76*; N-glyco inh: 1; NSD2 inh: 1; LANA DNA inh: 0

How did C[C@H]1CN([C@@H](C)CO)C(=O)Cc2cc(NS(=O)(=O)c3cn(C)cn3)ccc2O[C@H]1CN(C)Cc1ccc(-c2ccccc2)cc1 do in these assays?
Casp6 inh: 0

How did CCCCOc1ccc(C(=O)OCC(=O)N2CCOCC2)cc1 do in these assays?
Keap1-Nrf2 PPI: 1; HDAC3 inh: -3; N-glyco inh: 0; Casp6 inh: 61*; NSD2 inh: -4; LANA DNA inh: 2
